This is an account of results in PubChem BioAssay (NCI).

The panel holds about 83,000 compounds, 20% with a hit somewhere; the sample as a whole holds those more often.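 Negative percent growth values reflect cell death: -40 means 40% of the cells present at the start died, and -100 means all died.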 The source made the active and inactive calls.

The subject of this test is A498 renal. The test is described as follows: NCI-60 one-dose screen, 48 h (100 = growth as untreated, 0 = no growth, -100 = all killed). As to conditions: 10 µM unless noted. On the procedure: Growth inhibition of the A498 human tumor cell line is measured as a screen for anti-cancer activity. Cells are grown in 96 well plates and exposed to the test compound for 48 hours. Compounds are tested at a single concentration, which is 10^-5 M for most compounds. The reported endpoint is percent growth (GI% or GIPRCNT), where numbers from 0 - 100% represent growth inhibition, and numbers from -100% - 0 represent cell death. For example, a value of 40 represents 60% growth inhibition. A value of 0 means no net growth occurred over the course of the experiment. A value of -40 indicates 40% of cells at the beginning of the experiment died by the end of the experiment. A value of -100 means all cells are dead at the end of the experiment.
NCI-60 Human Tumor Cell Lines Screen was performed using the standard one-dose NCI protocol, which is described in more detail at https://dtp.cancer.gov/discovery_development/nci-60/default.htm.
Compounds with GIPRCNT values below 10 were considered active. Activity score was based on GIPRCNT using the following formula: […]
Score is 0 for GIPRCNT values of 100 or above, 50 for GIPRCNT values of 0, and 100 for GIPRCNT values of -100.
In the case of `Cc1cc(C)cc(OCC(=O)O)c1`, the growth is 105% (inactive).

Turning to `Nc1ccccc1SC1CC(=O)N(c2ccc(Cl)c(Cl)c2)C1=O` (stereo not given), the growth is 84.8% (inactive).

As for `Nc1ccn(C2CC(N)C(CO)O2)c(=O)n1` (stereo not given), the growth is 100% (inactive).

For `Clc1cccc(Cl)c1C1CSc2ccccc2N=C1c1ccccc1` (stereo not given), the growth is 124% (inactive).

On to `O=c1[nH]c(=O)c2cc(Cl)cc(Cl)c2[nH]1`, for which the growth is 121% (inactive).

On to `CC1(C)OC(=O)CC1=O`, for which the growth was 88.9% (inactive).

Regarding `CCOC(=O)c1c(C)[nH]c(C)c1C=O`, the growth was 92% (inactive).

In the case of `COc1ccc(NNS(=O)(=O)O)cc1`, the growth is 69.5% (inactive).

`O=C(NCCc1ccccc1)/C(=C\c1ccc(Cl)cc1Cl)NC(=O)c1ccccc1`: the growth is 87.5% (inactive).

`COc1ccc(C)cc1NC(=O)SC(C)C`: the growth was 92.3% [100 µM] (inactive).

Turning to `CN(C)c1ncnc2c1cnn2C`, the growth was 112% (inactive).

Take `Nc1c(Br)cc(O)c2c1C(=O)c1ccccc1C2=O`: the growth was 76.4% (inactive).

Turning to `C=C(C)COc1ccc(C(C)(C)C)cc1`, the growth is 105% (inactive).

As for `N#Cc1ccc2nc[nH]c2c1`, the growth was 98.7% (inactive).

Consider `O=C1C=C(c2ccccc2)C(O)(c2ccccc2)C1` (stereo not given), for which the growth was 105% (inactive).

Turning to `CCOC(=N)CC(=O)Nc1cccc(C)c1Cl`, the growth is 120% (inactive).

On to `Clc1ncnc2nc[nH]c12`, for which the growth was 101% (inactive).

Consider `c1ccc2c(NCCCN3CCN(CCCNc4c5ccccc5nc5ccccc45)CC3)c3ccccc3nc2c1`, for which the growth was -31.9% [100 µM] (active).

`CC(=O)c1cccs1`: the growth was 76.6% (inactive).

In the case of `Oc1ccc(N=Cc2ccc(OCc3ccccc3)cc2)cc1`, the growth is 75.8% (inactive).

On to `N#Cc1ccc(OC(=O)Nc2c(Cl)cc(Cl)cc2Cl)cc1`, for which the growth was 125% (inactive).

As for `Clc1ccc(C(SCc2ccccc2)SCc2ccccc2)cc1`, the growth was 81.3% (inactive).

`CCOC(=O)c1ccc(NC(C)=O)o1`: the growth was 63% (inactive).

On to `COC1C(=O)CCC2(CO2)C1(O)C1(C)OC1CCC(C)C` (stereo not given), for which the growth was 113% (inactive).

Consider `c1ccc2[nH]c(Cc3nc4ccccc4[nH]3)nc2c1`, for which the growth was 98.5% (inactive).

Take `C=CCOc1ccc(Cl)cc1Cl`: the growth is 107% (inactive).

Take `Nc1ccc(F)c(Cl)c1F`: the growth was 95% (inactive).

Take `OCc1cccnc1`: the growth is 78.4% (inactive).

On to `O=C(Nc1ccc([N+](=O)[O-])cc1)C(=O)Nc1ccc([N+](=O)[O-])cc1`, for which the growth is 100% (inactive).

For `CCCCn1cnc2c(=O)[nH]cnc21`, the growth is 108% (inactive).

Consider `CCOC(=O)Nc1nccs1`, for which the growth was 99.9% (inactive).

As to `Cc1ccc(S(=O)(=O)NC(=O)NCCSSCCNC(=O)NS(=O)(=O)c2ccc(C)cc2)cc1`, the growth is 93.1% (inactive).

As to `O=C(O)c1cccc(-n2ncc(Cl)c(Cl)c2=O)c1`, the growth was 113% (inactive).

Consider `COC(=O)C1(CC(C)=O)NC(=S)NC(=O)C1C#N` (stereo not given), for which the growth is 147% (inactive).

Consider `CC(C)c1ccccc1NC(=O)N1CCC(C(C)C)CC1`, for which the growth was 99.3% (inactive).

`BrCc1cccc(C[P+](c2ccccc2)(c2ccccc2)c2ccccc2)c1`: the growth is 84.1% (inactive).

For the molecule `O=Cc1ccc(Cl)c(Cl)c1`, the growth was 83.3% (inactive).

In the case of `ClCC(Cl)[C@@H]1CC2C=CC1C2` (stereo not given in full), the growth is 80.2% (inactive).

Take `Cc1ccc(NC(=S)N2CCOCC2)cc1C`: the growth is 105% (inactive).

On to `O=C(N/N=C\c1ccc(Cl)cc1Cl)c1ccncc1`, for which the growth is 95.8% (inactive).
